Screening results deposited in PubChem BioAssay by National Center for Advancing Translational Sciences (NCATS).
TRb SRC2 PPI: qHTS for Inhibitors of the Interaction of Thyroid Hormone Receptor and Steroid Receptor Coregulator 2 | TRbeta-SRC2 peptide binding, fluorescence polarization; receptor liganded with 1 µM T3 | Potency, µM (titrated, usually from 106 µM), most hits filed as inhibitors | actives 0.065% (n = 280,000) | Thyroid hormone receptor beta (Homo sapiens), P10828 | AID 1469, 2008; note: nearly all actives have a fitted effect of over 50% in size
Target sequence (P10828 whole entry, looked up): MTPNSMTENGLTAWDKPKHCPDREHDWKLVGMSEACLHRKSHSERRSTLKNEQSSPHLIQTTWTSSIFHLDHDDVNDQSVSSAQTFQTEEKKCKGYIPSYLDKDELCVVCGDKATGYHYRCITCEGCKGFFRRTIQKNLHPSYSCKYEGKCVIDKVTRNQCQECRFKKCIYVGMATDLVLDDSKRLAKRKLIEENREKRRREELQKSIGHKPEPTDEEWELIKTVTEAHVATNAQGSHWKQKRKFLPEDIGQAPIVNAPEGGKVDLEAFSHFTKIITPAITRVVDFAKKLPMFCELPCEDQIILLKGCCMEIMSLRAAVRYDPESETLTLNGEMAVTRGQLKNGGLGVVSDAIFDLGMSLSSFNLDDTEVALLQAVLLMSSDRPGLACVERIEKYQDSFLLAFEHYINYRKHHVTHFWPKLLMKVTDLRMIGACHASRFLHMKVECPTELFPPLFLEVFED
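Quantitative HTS by FP: 0.6 uM TRb LBD, 20 nM labeled SRC2 20-mer, 1 uM T3, 5% DMSO; 5 hr ambient incubation; % activity per concentration and potencies from concentration series.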
Anesthetic bind: qHTS Assay for Identification of Novel General Anesthetics; Ferritin light chain (Equus caballus), P02791; apoferritin/1-aminoanthracene competitive binding, fluorescence; Potency, µM (titrated, usually from 77.5 µM), hits mostly inhibitors; actives 0.074% (n = 350,000); AID 485281, 2010; note: nearly all actives have a fitted effect of over 20% in size
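Horse-spleen apoferritin (10 uM) in 50% saturated 1-aminoanthracene in PBS was incubated 10 min at room temperature with compound. Fluorescence (ex 380, em 535 nm) was normalized to free and bound 1-AMA, with concentration-response fitted by a four-parameter Hill equation.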
GoLoco inh red: qHTS Assay for Inhibitors of RGS12 GoLoco Motif Activity (Red Fluorophore). Gai1:RGS12 GoLoco peptide FP, rhodamine, 10 min. Potency, µM (doses to about 61.6 µM), hits mostly inhibitors. actives 0.44% (n = 230,000). AID 880, 2007; active = well fitted inhibition curve with a large enough effect, not every such curve was filed as active; inactive = no such curve, though single readings can be large or run the other way; note: nearly all actives have a fitted effect of over 30% in size
TexasRed fluor: Total Fluorescence Counterscreen for Inhibitors of the Interaction of Thyroid Hormone Receptor and Steroid Receptor Coregulator 2; TRb/SRC2 Texas Red total fluorescence interference; Potency, µM (series often up to 106 µM); actives 0.29% (n = 280,000); AID 1479, 2009; active = well fitted curve in either direction with a large enough effect; inconclusive = small, poorly fitted or top-dose-only effect
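Human TRb ligand-binding domain at 0.6 uM with 20 nM Texas Red SRC2 peptide in Tris buffer containing 1 uM T3 and 5% DMSO, incubated with compound 5 h at ambient temperature. Total fluorescence (555/632 nm) calculated as parallel + 2 × perpendicular.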
ERG Ets-DNA blk: qHTS for Small Molecule Inhibitors of the ERG Ets/DNA interaction; actives 0.028% (n = 370,000); fluorescence polarization, His-ERG Ets domain / labelled DNA; Potency, µM (doses to about 76.9 µM), usual class: inhibitors; AID 624246, 2012; Transcriptional regulator ERG (Homo sapiens), P11308; active = well fitted inhibition curve with a large enough effect in the polarisation, with a control signal flat; inconclusive = small, poorly fitted or top-dose-only effect, or effect the other way, or a change in a side signal; inactive = no such curve, though single readings can be large or run the other way; the % refers to the polarisation;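 note: polarization taken with two DNA probes labelled with fluorescein and Texas red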
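His-tagged ERG Ets domain (1 uM in the protein solution; 300mM KCl, 50mM Tris-HCl, 1mM EDTA, 1mM DTT, pH 7.5) received compound, then a probe mix of 5 nM fluorescein-DNA and 100nM Texas-615-DNA. Fluorescence polarization was read for both dyes.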
Large screens that a line does not name were inactive; ! = not active in a repeat; [ ] = dose if it differs, or a comment. A selection: hits, their analogues and other compounds. The true share with any hit is near 0.44%. Unless noted, calls come from the whole dose curve; as a rule, active = well fitted curve in the direction sought with a large enough effect; inconclusive = small, poorly fitted or top-dose-only effect, or another doubt; inactive = no such curve, though single readings can be large; an effect the other way counts as inactive or inconclusive.

CCCCOCCOC(C)=O	none (no result: Anesthetic bind, GoLoco inh red, ERG Ets-DNA blk)
NC1=NC([S][Hg][c]2ccc(N)cc2)c2ncn([C@@H]3O[C@H](CO)[C@@H](O)[C@@H]3O)c2N1 (stereo partly specified)	GoLoco inh red 0.5µM (no result: TRb SRC2 PPI, Anesthetic bind, TexasRed fluor, ERG Ets-DNA blk)
CCCCCCC[n+]1ccc(-c2cc[n+](CCCCCCC)cc2)cc1	GoLoco inh red 7.9µM!
CC[n+]1c(-c2ccccc2)c2cc(N)ccc2c2ccc(N)cc21	TRb SRC2 PPI 35µM!, GoLoco inh red 5.6µM, TexasRed fluor 45µM![fluorescent], ERG Ets-DNA blk 16µM
CC1=NCCc2c1[nH]c1cc(O)ccc21	GoLoco inh red 28µM!
COc1ccc(C(=O)O)cc1OC	GoLoco inh red 32µM
CN1C[C@H](CO)C=C2c3cccc4[nH]cc(c34)C[C@H]21	GoLoco inh red 13µM
CC(c1ccc(O)cc1)(c1ccc(O)cc1)c1ccc(O)cc1	none (no result: Anesthetic bind, GoLoco inh red, ERG Ets-DNA blk)
Nc1nc(=S)c2ncn(C3OC(CO)C(O)C3O)c2[nH]1 (stereo unspecified)	none
COC1C(C)OC(OC2CC(C)(O)Cc3cc4c(c(O)c32)C(=O)c2c(O)cc3c(c2C4=O)OC2OC3(C)C(O)C(N(C)C)C2O)C(OC)C1(C)OC (stereo unspecified)	ERG Ets-DNA blk 7.1µM (no result: TRb SRC2 PPI, Anesthetic bind, GoLoco inh red, TexasRed fluor)
CC1(C)[C@H](C(=O)O[C@H](C#N)c2cccc(Oc3ccccc3)c2)[C@@H]1/C=C(\Cl)C(F)(F)F	none (no result: Anesthetic bind, GoLoco inh red, ERG Ets-DNA blk)
CCC(=O)c1ccc(OC)c(OC)c1	none
C[N+](C)(C)CCOC(=O)C(O)(c1ccccc1)c1ccccc1	none (no result: Anesthetic bind, GoLoco inh red, ERG Ets-DNA blk)
CC(=O)O[C@H]1C(=O)[C@@]2(C)C([C@H](OC(=O)c3ccccc3)[C@]3(O)C[C@H](OC(=O)[C@H](O)[C@@H](NC(=O)c4ccccc4)c4ccccc4)C(C)=C1C3(C)C)[C@]1(OC(C)=O)CO[C@@H]1C[C@@H]2OC(=O)[C@H](C)NC(=O)c1ccc(-c2c3ccc(=O)cc-3oc3cc(O)ccc23)c(C(=O)O)c1 (stereo partly specified)	GoLoco inh red 2µM (no result: ERG Ets-DNA blk)
COCC(=O)N(c1c(C)cccc1C)N1CCOC1=O	none (no result: Anesthetic bind, GoLoco inh red, ERG Ets-DNA blk)
ClC1=C(Cl)[C@@]2(Cl)[C@H]3C[C@@H](Cl)[C@H](Cl)[C@H]3[C@@]1(Cl)C2(Cl)Cl	none (no result: Anesthetic bind, GoLoco inh red, ERG Ets-DNA blk)
CN(N=O)c1ccc(O)c(O)c1	GoLoco inh red 4.5µM, TexasRed fluor inconclusive (no result: Anesthetic bind, ERG Ets-DNA blk)
CC(C)(c1ccccc1)c1cc(-n2nc3ccccc3n2)c(O)c(C(C)(C)c2ccccc2)c1	none (no result: Anesthetic bind, GoLoco inh red, ERG Ets-DNA blk)
Cc1cccc(N2C(=O)NC(=O)/C(=C\c3cnc(-c4ccccc4)nc3)C2=O)c1	TexasRed fluor 1.3µM[quencher]
O=C(O)c1ccccc1SCC(=O)N1c2ccccc2Sc2ccccc21	TexasRed fluor 0.089µM[quencher]
COc1cccc(C2CCN(CC(=O)Nc3cc(Cl)ccc3OC)CC2O)c1 (stereo unspecified)	ERG Ets-DNA blk 20µM (no result: TRb SRC2 PPI, GoLoco inh red, TexasRed fluor)
NC(Cc1cc(O)c(O)cc1O)C(=O)O (stereo unspecified)	GoLoco inh red 14µM, TexasRed fluor 11µM[quencher] (no result: Anesthetic bind, ERG Ets-DNA blk)
CCc1cc(C)cc(CC)c1-c1c(OC(=O)C(C)(C)C)n2n(c1=O)CCOCC2	none (no result: Anesthetic bind, GoLoco inh red, ERG Ets-DNA blk)
N[C@@H](CCl)C(=O)O	none (no result: Anesthetic bind)
CC(=O)NC1N=C(C)N(c2ccccc2)C1=O (stereo unspecified)	TRb SRC2 PPI 32µM
CC(C)[N+](C)(CCC(C(N)=O)(c1ccccc1)c1ccccc1)C(C)C	GoLoco inh red 5µM!
O=C(CCN1CCN(CCO)CC1)N1c2ccccc2Sc2ccc(C(F)(F)F)cc21	none (no result: GoLoco inh red)
Cc1ccc(N2C(=O)NC(=O)/C(=C/c3cnc(-c4ccccc4)nc3)C2=O)cc1C	none
Cc1cc(C(C#N)c2ccc(Cl)cc2)c(Cl)cc1NC(=O)c1cc(I)cc(I)c1O (stereo unspecified)	TRb SRC2 PPI inconclusive, TexasRed fluor 45µM[quencher] (no result: Anesthetic bind, GoLoco inh red)
C[C@]12CC[C@H](O)CC1=CC[C@@H]1[C@@H]2CC[C@]2(C)C(=O)CC[C@@H]12	none (no result: TRb SRC2 PPI, Anesthetic bind, GoLoco inh red, TexasRed fluor)
CCOP(=S)(OCC)SCn1nnc2ccccc2c1=O	none (no result: Anesthetic bind, GoLoco inh red, ERG Ets-DNA blk)
